Source: PubChem BioAssay
Shown are actives, neighbours in structure and some others; about 21% of the full set was active somewhere.
DRD3 antagonist: D3 dopamine receptor (human) antagonism. AID 652054. D3R cells, DiscoveRx beta-arrestin luminescence, antagonist mode; stronger effect = lower value. max response, negative = inhibition, %. actives 2.5% (n = 360,000); in the data active = max response below about -50%; inconclusive = no clear call, values can overlap the other calls; note: % is set by controls: 0 for no effect and ±100 for the full control effect
Target sequence (P35462 whole entry, looked up): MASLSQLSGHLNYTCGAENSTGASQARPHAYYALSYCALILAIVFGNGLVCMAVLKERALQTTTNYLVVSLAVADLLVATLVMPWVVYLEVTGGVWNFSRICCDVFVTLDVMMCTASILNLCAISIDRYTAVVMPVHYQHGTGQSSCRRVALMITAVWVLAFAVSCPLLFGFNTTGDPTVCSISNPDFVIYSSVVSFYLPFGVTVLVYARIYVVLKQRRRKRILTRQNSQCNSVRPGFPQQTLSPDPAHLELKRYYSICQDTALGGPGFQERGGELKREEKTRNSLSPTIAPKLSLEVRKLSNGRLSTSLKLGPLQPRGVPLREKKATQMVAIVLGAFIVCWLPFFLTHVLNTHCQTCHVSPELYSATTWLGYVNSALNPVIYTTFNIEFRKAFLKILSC
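Cells plated overnight at 1500 cells/well, then exposed to library compounds with dopamine controls for 90 minutes at 37 degrees C. DiscoveRx reagent added for 30–60 minutes at room temperature; luminescence read, quantitative HTS format.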
ClpP mod: qHTS Assay for Activators of ClpP. ATP-dependent Clp protease proteolytic subunit (Bacillus subtilis (strain 168)), P80244. purified B. subtilis ClpP, FRET peptide cleavage, 20 min. Potency, µM (doses to about 57.5 µM), without a hit: at the highest dose activity change, negative = active. actives 1.9% (n = 340,000); active = well fitted falling curve with a large enough effect; inconclusive = small, poorly fitted or top-dose-only effect; inactive = no such curve, though single readings can be large or run the other way; note: potency is the fitted concentration of half-maximal effect; the source files actives as falling curves though it sought activators and does not explain the sign; nearly all actives have a fitted effect of over 65% in size
Target sequence (P80244 whole entry, looked up): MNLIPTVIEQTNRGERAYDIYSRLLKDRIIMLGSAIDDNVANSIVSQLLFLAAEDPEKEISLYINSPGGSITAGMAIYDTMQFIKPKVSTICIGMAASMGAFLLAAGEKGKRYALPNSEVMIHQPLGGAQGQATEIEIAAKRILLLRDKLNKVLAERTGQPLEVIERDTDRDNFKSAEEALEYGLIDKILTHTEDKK
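ClpP 10 microg/mL final, pH 8 Tris/KCl buffer with BSA, glycerol, Tween-20; compound pinned in; FRET-FV substrate; RT 20 min; Ex320/Em430; ΔFRET vs ADEP 5.8 microM, DMSO, no enzyme.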
DT40 TDP1 CPT: growth inhibition of DT40 Tdp1-/-;hTDP1 cells with camptothecin (screen for TDP1 inhibitors); chicken DT40 Tdp1-/-;hTDP1 cells + 20 nM CPT, ATP luminescence, 48 h; Potency, µM (doses to about 46.2 µM), for the others: at the top dose activity change, negative = growth inhibition, actives largely listed as inhibitors; actives 12% (n = 420,000); AID 686979; note: potency is the fitted concentration of half-maximal effect; % is set by controls: 0 for no effect and ±100 for the full control effect; nearly all actives have a fitted effect of over 55% in size
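Cell growth measured by CellTiter-Glo luminescence after a minimum 48 h, 37 C compound exposure with 20 nM CPT in Tdp1-knockout DT40 cells stably expressing hTDP1, seeded 400/well; qHTS titration format.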
TDP1 cell noCPT: qHTS for Inhibitors of human tyrosyl-DNA phosphodiesterase 1 (TDP1): qHTS in cells in absence of CPT; actives 15% (n = 420,000); Potency, µM (highest dose often 46.2 µM), without a hit: at the highest dose activity change, negative = growth inhibition, usual class: inhibitors; DT40 Tdp1-/- hTDP1 cells, no CPT, ATP luminescence, 48 h; AID 686978, 2013; note: potency is the fitted concentration of half-maximal effect; % is set by controls: 0 for no effect and ±100 for the full control effect; nearly all actives have a fitted effect of over 55% in size
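Camptothecin absent (DMSO only). Human TDP1-complemented DT40 knockout cells, 400 cells/well, 37 °C for minimum 48 hr; ATP measured via CellTiter-Glo, 30 min dark incubation, luminescence.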
DRD3 agonist: activates the human D3 dopamine receptor. D3R DiscoveRx beta-arrestin cells, luminescence, 90 min. max activation, %. actives 0.58% (n = 410,000). AID 652048; in the data active = max activation above about 30%; note: 0% is about no effect
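Agonist mode: compounds and dopamine controls were applied to plated cells for 90 min at 37 degrees C after an overnight attachment at 1500 cells/well. Luminescent read-out followed 30 - 60 minutes at room temperature with DiscoveRx detection reagent.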
IL1B secr inh: inflammasome signaling inhibition, IL-1 beta readout; THP-1 LPS/ATP IL-1B secretion, AlphaLISA, 16 h; stronger effect = lower value; activity change, % at 57.5 µM; actives 4.7% (n = 360,000); AID 743279; in the data active = activity change below about -50%; inconclusive = mostly about -30% to -49%; note: % is set by controls: 0 for no effect and ±100 for the full control effect
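THP-1 cells pretreated 1 hr with compounds (up to 57.5 uM final), then stimulated with LPS (250 ng/mL final) plus ATP (1.25 mM final); secreted IL-1B measured by AlphaLISA after 16 hr, decreased signal indicating inhibition.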
Active calls of the source: *; ? = inconclusive; nt = no result given; ! = a repeat was not active; [ ] = remark or other dose. Unless noted, calls come from the whole dose curve; as a rule, active = well fitted inhibition curve with a large enough effect; inconclusive = small, poorly fitted or top-dose-only effect; inactive = flat fitted curve, though single readings scatter.

SMILES	DRD3 antagonist	ClpP mod	DT40 TDP1 CPT	TDP1 cell noCPT	DRD3 agonist	IL1B secr inh
CN1C(=O)/C(=C/c2ccccc2F)Sc2ccc(C(=O)NCC3CCCO3)cc21 (stereo not drawn)	-17	-8%	23µM*	?	-4	?
Cc1nc2ccccn2c1-c1nnco1	-10	?	7%	-23%	-2	0
CN1CCN(C(=O)/C(=C/c2ccc(F)cc2)NC(=O)c2ccccc2)CC1	1	nt	6%	-13%	-2	-6
CCOC(=O)C1CCCN(C(=O)c2sc3nc(C)nc(N(CC)CC)c3c2C)C1 (stereo not drawn)	12	-2%	23µM*	?	-24	0
Cc1ccc(CSc2ccc3nnc(-c4cccnc4)n3n2)cc1	138	1%	21µM*	4.1µM*	25	31
CCN(CCO)CCCC(C)Nc1ccnc2cc(Cl)ccc12 (stereo not drawn)	nt	nt	2.6µM*	4.1µM*!	5	nt
CCOc1ccc(N2CC(C(=O)N3CCN(C(=O)c4ccco4)CC3)CC2=O)cc1 (stereo not drawn)	-20	0%	-11%	-10%	-22	-16
Fc1cccc(CNc2ncnc3cc(Cl)ccc23)c1F	4	-9%	16µM*	10µM*	-1	15
N#CCCN(Cc1cccnc1)CN1C(=O)c2ccccc2C1=O	-14	-2%	-1%	-3%	-3	-30
C#CCOCCOCCOCCNc1nc(N2CCN(C(=O)CCCCCCCCCCNC(=O)Cn3cc(C[C@@H](C)O)nn3)CC2)nc(N2CCN(C(=O)CCCCCCCCCCNC(=O)[C@@H](CCSC)n3cc(CCO)nn3)CC2)n1	3	2%	?	10µM*	6	2
CCc1ccc(Oc2c(C(F)(F)F)oc3c(CN4CCN(CC)CC4)c(O)ccc3c2=O)cc1	nt	-1%	?	?	-21	nt
CCOc1ccc(-n2ccnc(SCC(=O)Nc3ccc(CC)cc3)c2=O)cc1	12	-2%	?	?	-3	-23
COc1ccc2c(c1)C(=NNC(=O)c1ccccn1)c1cc(OC)ccc1-2	47	nt	4.6µM*	2.6µM*	29	-8
Cc1ccc(NC(=O)c2cc(-c3cc(Cl)ccc3O)n[nH]2)cc1C	46	1%	-11%	-24%	3	-24
Cc1cnc(NC(=O)C2CC(=O)N(c3cccc(Cl)c3)C2)s1 (stereo not drawn)	-21	-1%	7.3µM*	5.8µM*	-8	-17
COc1ccc(C2=NOC(Cn3nc(C(=O)NCc4ccc(OC(F)(F)F)cc4)cc3-c3ccccc3)C2)cc1 (stereo not drawn)	29	-5%	?	?	7	?
COc1cccc(OC)c1C(=O)NCCc1csc(-c2ccc(Cl)cc2)n1	nt	-9%	?	?	13	nt
Cc1ccccc1NC(=O)c1c(C)oc2ccc(O)c(CN3CCN(C)CC3)c12	nt	-1%	16µM*	?	-15	nt
Cc1ccc(C)c(CN2CCCN(CC(=O)Nc3ccc(C)c(C)c3)S2(=O)=O)c1	nt	0%	?	16µM*	6	nt
CN1C(=O)CSc2ccc(NC(=O)Nc3ccccn3)cc21	6	1%	29µM*	?	-1	-60*
CCOc1ccccc1OCCOCCOc1ccccc1[N+](=O)[O-]	7	1%	-27%	10µM*	3	18
CC(Sc1nc(C(C)(C)C)cc(-c2ccccc2)c1C#N)C(=O)Nc1ccccc1 (stereo not drawn)	-26	-2%	?	29µM*	-5	23
O=C1NC(CCc2ccccc2)C(=O)N1Cc1ccc(Br)cc1 (stereo not drawn)	-71*	nt	0%	-27%	0	18
CCN(CC)c1ccc(NC(=O)CCc2c(C)nc3ncnn3c2C)c(C)c1	nt	-4%	-1%	?	-10	nt
COc1cc(CNCc2ccccc2)ccc1OCC(O)c1ccccc1 (stereo not drawn)	?	0%	-25%	?	0	-7
SMILES	DRD3 antagonist	ClpP mod	DT40 TDP1 CPT	TDP1 cell noCPT	DRD3 agonist	IL1B secr inh
C/C(=N\Nc1ccc2nncn2n1)c1ccccn1	15	0%	2.3µM*	4.6µM*	6	89
CCOc1ccc(-c2nnc(Nc3ccc(OC)c(C(=O)N4CCCCC4)c3)c3ccccc23)cc1	0	-3%	?	16µM*	1	-19
O=C(Nc1nnc(S(=O)(=O)N2CCc3ccccc32)s1)c1cccc(Cl)c1	nt	-4%	21µM*	21µM*	-11	nt
CCc1ccccc1NC(=O)CCCSc1nc(-c2ccco2)cc(C(F)(F)F)n1	nt	-1%	-9%	-22%	3	nt
CSc1ccc(C(=O)Nc2ccc(-c3nc4ccccc4s3)c(O)c2)cc1	nt	-2%	?	?	-5	nt
CCC(C(=O)NCCc1ccc(OC)c(OC)c1)n1nc(C)c2sc3ccccc3c2c1=O (stereo not drawn)	nt	-4%	9.2µM*	8.2µM*	-3	nt
c1ccc(-c2noc(CN3CCN(C(c4ccccc4)c4ccccc4)CC3)n2)cc1	-13	0%	-26%	?	1	-87*
CCOC(=O)Cc1c(C)c2c(C)[nH]nc2oc1=O	-16	-30%	-1%	-10%	0	0
Nc1c(SCCC(=O)O)ccc2c1C(=O)c1ccccc1C2=O	-56*	1%	-18%	-4%	-8	-5
COc1ccccc1C1CC(c2c(-c3ccccc3)c3cc(Cl)ccc3[nH]c2=O)=NN1S(C)(=O)=O (stereo not drawn)	11	8%	26µM*	29µM*	9	-11
COCC(C)n1c(SCc2ccc(C(=O)OC)cc2)nc2ccccc2c1=O (stereo not drawn)	-15	nt	12µM*	9.2µM*	1	5
CCN1CCCC(CO)(Cc2ccccc2)C1 (stereo not drawn)	16	nt	5%	-7%	-3	5
O=C1CN(C(=O)c2ccc(S(=O)(=O)N3CCCC3)cc2)C(c2ccccc2)c2cc(Br)ccc2N1 (stereo not drawn)	nt	2%	15µM*	?	-2	nt
COCCNC(=O)c1ccccc1NC(=O)Nc1ccccc1	-17	nt	4%	-9%	-4	-50*
Cc1ccc(C2CC(C(F)(F)F)n3ncc(C(=O)NCc4ccco4)c3N2)cc1 (stereo not drawn)	-14	-2%	-28%	?	-2	-19
COc1cc(CNC(=O)Nc2nnc([C@@H]3C[C@H](O)[C@@H](CO)O3)s2)cc(OC)c1OC	32	-3%	11%	11%	-2	-9
C/C(CCc1ccc2c(c1)OCO2)=N\N=C1\NC(=O)CC(C(=O)Nc2ccccc2F)S1 (stereo not drawn)	-12	nt	-9%	-17%	4	32
CSc1ccc(NC(=O)NCCCN2CCC(Cc3ccccc3)CC2)cc1	?	1%	?	23µM*	-19	-54*
O=C(NCC1CCCO1)c1ccc2c(c1)N(Cc1ccc(F)cc1)CCS2 (stereo not drawn)	-12	4%	?	?	2	-7
CC1(C)CC(=O)C=C(Nc2ccc(Cl)c(Br)c2)C1	?	-1%	-18%	?	-9	?
